# Experimental data from PubChem BioAssay AID588856 (National Center for Advancing Translational Sciences (NCATS), 2011).
# Out of some 410,000 compounds screened, about 3,100 (0.76%) were called active. Where a call stands in place of a potency, no number is given. The call rests on the fitted dose curve; in most records, active means well fitted cell-killing curve with a large enough effect; inactive means no such curve, though single readings can be large or run the other way. The sample as a whole holds a higher share of actives than the screen did.
# Test: qHTS for Inhibitors of TGF-b: Cytotox Counterscreen
# Details: HepG2 CAGA-GFP viability, ATP luminescence, 18 h; series mostly up to 46.1 µM
# Outline: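 HepG2 CAGA-GFP cells (1000/well, DMEM with 1% FBS) received compound, then TGF-beta at 500 pg/mL final, and were incubated 18 hours at 37 degrees C. Viability was read by CellTiter-Glo luminescence. Media-only wells were set as complete cell-killing and DMSO as no toxicity.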
# Potency means the concentration at half of the fitted maximal effect.
row,Compound,Potency
1,CCn1c(=O)c(=O)[nH]c2c(=O)oc3ccc(S(=O)(=O)Nc4ccc(OC)cc4)cc3c21,inactive
2,O=C(C1COc2ccccc2O1)N(Cc1cccnc1)c1nc2c(F)cc(F)cc2s1 (stereo not drawn),inactive
3,CCOc1ccccc1NC(=O)c1ccc2c(c1)CCN2S(=O)(=O)c1ccc(C)cc1,inactive
4,Cc1ccc2c(c1)N(C(=O)CCC(=O)NCc1ccccc1F)CC(C)O2 (stereo not drawn),inactive
5,CC(C)(C)c1ccc(C(=O)NCC(c2ccco2)S(=O)(=O)c2ccc(F)cc2)cc1 (stereo not drawn),inactive
6,O=C(CSc1nc(Nc2ccccc2)nc(N2CCOCC2)n1)Nc1cc(Cl)ccc1O,6.31 µM (active)
7,COc1ccc(-c2cn3nc(N4CCC(C(=O)Nc5cccc(C)c5C)CC4)sc3n2)cc1,inactive
8,CCCC(=O)Nc1cc2nn(-c3ccccc3)nc2cc1C,inactive
9,O=C(Nc1ccc(F)cc1F)c1ccc2c(=O)n3c(nc2c1)CCCCC3,inactive
10,CCC(=O)N1CCc2cc(Br)cc(S(=O)(=O)CCC(=O)NCCc3ccc(OC)c(OC)c3)c21,inactive
11,COc1ccc(C(=O)Nc2cccc(C(=O)OCc3cc(=O)n4c5c(sc4n3)CCCC5)c2)cc1,inactive
12,CCS(=O)(=O)c1ncc(N(Cc2ccc(F)cc2)Cc2ccco2)c(C(=O)Nc2cc(C)ccc2C)n1,inactive
13,CC(=O)/C(=N\Nc1ccc(Cl)cc1Cl)Sc1cccc2cccnc12,3.98 µM (active)
14,Cn1c(=O)c(=O)n(C)c2cc(NC(=O)c3ccccc3Br)ccc21,inactive
15,CCN(CC)c1ccc(/C=C/c2c(C)cnc3ccc(C)cc23)cc1,inactive
16,COc1cc(OC)c(/C=C/c2ccnc3ccccc23)c(OC)c1,inactive
17,CCCNC(=O)C(CC)n1nc(CC)n2c(cc3oc(C)cc32)c1=O (stereo not drawn),inactive
18,O=c1[nH]c2cc(Br)ccc2n2cccc12,inactive
19,CCOC(=O)[C@H]1[C@H]2COc3cc(OC)ccc3[C@@H]2N2C(=O)N(c3ccc(Br)cc3)C(=O)[C@@]12C,inactive
20,COc1ccc(Cl)cc1NC(=O)CN(C)Cc1ccc(OC)c(OC)c1,inactive
21,c1ccc2c(CCN3CCNC[C@H]3Cc3cccc4ccccc34)cccc2c1,12.6 µM (active)
22,COc1cc(NC(=O)c2[nH]cnc2C(N)=O)cc(C(=O)Nc2cccc(C(F)(F)F)c2)c1,7.08 µM (active)
23,O=C(C1CCC(Cn2c(=O)c3sccc3n(Cc3ccccc3F)c2=O)CC1)N1CCCCC1 (stereo not drawn),inactive
24,COc1ccccc1CNS(=O)(=O)c1cc(Br)cc2c1N(C(C)=O)C(C)C2 (stereo not drawn),inactive
25,Cc1cccc(-c2nnc(SC(C)C(=O)Nc3ccccc3)n2C)c1 (stereo not drawn),inactive

row,Compound,Potency
1,Cc1ccc(CN2CCC(CNC(=O)c3cnn(-c4ccccc4Cl)c3C3CCN(C(=O)OC(C)(C)C)CC3)CC2)cc1,17.8 µM (active)
2,COc1cc(OC)c(OC)cc1/C=C1\C=Cc2ccccc21,inactive
3,Cc1nc2c(OCc3ccc(Cl)cc3Cl)cccn2c1N(C)CC1CC1,11.2 µM (active)
4,COc1ccc(C(=O)COC(=O)C(O)c2ccccc2)c(OC)c1 (stereo not drawn),inactive
5,O=C(NC1CC(=O)N(c2ccc(F)cc2)C1)c1ccc(S(=O)(=O)N2CCCC2)cc1 (stereo not drawn),inactive
6,Cc1cccc(NC(=O)c2nc(S(=O)(=O)Cc3ccccc3)ncc2Cl)c1,11.2 µM (active)
7,COc1ccc(-c2onc(C)c2C)cc1S(=O)(=O)NCCc1ccccc1,inactive
8,CCN(CC)S(=O)(=O)c1ccc(C)c(NC(=O)COc2ccc(Br)cc2Cl)c1,inactive
9,Cc1ccc2c(=O)c(C(=O)c3ccc(Cl)cc3)cn(CC(=O)NC3CCCCC3)c2n1,inactive
10,Cc1ccc(-c2nc(SCc3ccc(Br)cc3)n3[nH]c(=O)cc3n2)cc1,5.01 µM (active)
11,Cc1ccc2ccc3c(c2n1)NS(=O)(=O)c1ccccc1-3,inactive
12,CCOc1ccc(C(O)Cn2c(=N)n(CCN3CCCCC3)c3ccccc32)cc1 (stereo not drawn),inactive
13,CCCS(=O)(=O)Nc1cccc(-c2cn3ccsc3n2)c1,inactive
14,Cc1ccc2c(=O)c(C(=O)c3cccc(Cl)c3)cn(CC(=O)NCc3ccccc3)c2n1,inactive
15,O=C(Cn1c(=O)n(-c2ccc(F)cc2)c(=O)c2sccc21)Nc1cccc(C(F)(F)F)c1,inactive
16,CSc1nnc(NC(=O)c2nc(S(=O)(=O)Cc3ccc(C)cc3)ncc2Cl)s1,15.8 µM (active)
17,O=C(COc1cccc(F)c1)Oc1ccc(C(=O)c2ccccc2)cc1,inactive
18,CN(C(=N)N)c1ccc(/C=C2\C=Cc3ccccc32)cc1,inactive
19,CCCCC(O)(CCCC)C(=O)NN(C(=O)CCl)c1ccccc1,inactive
20,NC(=O)COc1ccc(/C=N/NC(=O)C2CCCN2S(=O)(=O)c2ccc(Cl)cc2)cc1 (stereo not drawn),inactive
21,Cc1oc2ncn(CC(C)C)c(=O)c2c1C(=O)N1CCN(c2ccccc2F)CC1,inactive
22,COc1cccc(NC(=O)CSc2cc(=O)n(C)c3ccc(Cl)cc23)c1,inactive
23,CSc1nc(-c2ccccc2)nc(C(Cl)Cl)n1,5.01 µM (active)
24,CC1CCCCN1S(=O)(=O)c1ccc(F)c(C(=O)Nc2ccccc2C(F)(F)F)c1 (stereo not drawn),inactive
25,CN(C)C1=C2C=CC=CC2/C(=C2/C=Cc3ccccc32)C=C1 (stereo not drawn),inactive

row,Compound,Potency
1,COc1ccc(NC(=O)CSc2nccn2C2CCCC2)cc1OC,inactive
2,COCC(C)NC(=O)COc1nncc2ccccc12 (stereo not drawn),inactive
3,O=C(NCC1CC1)C1(C(F)(F)F)C/C(=C\CCO)CCCO1 (stereo not drawn),inactive
4,OC(Cc1ccc2ccccc2n1)c1ccc(Cl)c(Cl)c1 (stereo not drawn),inactive
5,Cc1ccccc1Cn1c2ccccc2c2cnn(CC(=O)NCc3ccco3)c(=O)c21,inactive
6,NC(N)=N/N=C/c1ccc(OCc2ccc(Cl)cc2Cl)cc1,14.1 µM (active)
7,Cc1cccc(NC(=O)c2ccc([N+](=O)[O-])o2)c1,22.4 µM (active)
8,COc1ccc(-c2c(C#Cc3ccccc3)c3ccccc3n2C)cc1,inactive
9,Cc1c(NC(=O)Nc2ccc(F)c(Cl)c2)c(=O)n(-c2ccccc2)n1C,inactive
10,COc1ccc(/C=C/c2noc(-c3ccccc3O)n2)cc1OC,inactive
11,CCCOc1ccc(N2CC(C(=O)Nc3ccccn3)CC2=O)cc1 (stereo not drawn),inactive
12,CC(=O)Nc1cccc(NC(=O)CSc2nccn2Cc2ccc3c(c2)OCO3)c1,inactive
13,CCc1ccc(OCCCn2c(CCCNC(=O)C3CCCCC3)nc3ccccc32)cc1,inactive
14,COc1cc(OC)c(NC(=O)c2cnc(N3CCCC3)nc2C)cc1Cl,inactive
15,Cc1ccc(-c2cnc(C(O)c3cc(Cl)cc(Cl)c3)[nH]2)cc1 (stereo not drawn),inactive
16,CCOc1ccc(C(=O)/C=C/c2cn(CC(O)CN3CCCCCC3)c3ccccc23)cc1 (stereo not drawn),11.2 µM (active)
17,CCOc1ccccc1NC(=O)CCn1cnnn1,inactive
18,CCOC(=O)c1c(-c2ccc(C)cc2C)csc1NC(=O)CSc1nnnn1C,inactive
19,Cc1ccc(OCCn2c(CNc3ccccc3C)nc3ccccc32)cc1,inactive
20,Fc1ccc(Nc2nc(SCc3ccccc3Cl)nc3ccccc23)cc1,17.8 µM (active)
21,COc1ccc(-c2nn(CC(=O)Nc3ccccc3F)c3c2cnc2ccc(F)cc23)cc1,inactive
22,CC(C)(C)OC(=O)N1CCC(c2c(C(=O)NCc3ccccn3)cnn2-c2ccc(F)cc2)CC1,inactive
23,O=C(Nc1ccc(Cl)cc1)c1cnn2c1NC(=C1CC1)C=C2C(F)F,inactive
24,Cc1cccc(-n2ncc(Cl)c(Cl)c2=O)c1,11.2 µM (active)
25,COc1ccc(Cn2ccc3nc(C)c(C(=O)Nc4ccc(C)c(F)c4)cc3c2=O)cc1,inactive

row,Compound,Potency
1,Cc1ccc(NS(=O)(=O)c2ccc(F)cc2)nc1,inactive
2,COC(=O)c1ccc(OCC(O)CN(CCO)CC(O)Cn2ccc3ccccc32)cc1 (stereo not drawn),inactive
3,COC(=O)c1ccc(Cn2c(SCC(=O)N(C)c3ccccc3)nc3ccccc32)cc1,inactive
4,Cc1ccc(OCC(=O)Nc2ccc(NC(=O)c3cccs3)cc2)c(C)c1,1.12 µM (active)
5,O=C(O)c1c(Br)c(Br)c(Br)c(Br)c1C1c2ccc(O)cc2Oc2cc(O)ccc21,inactive
6,O=S(=O)(N1CCOCC1)N1CCN(c2ccccc2F)CC1,inactive
7,O=C(Nc1ccccc1Cl)N1CCC(CN2CCCC2)CC1,inactive
8,Cc1ccccc1NCC(=O)N/N=C\c1ccc([N+](=O)[O-])s1,11.2 µM (active)
9,CCOC(=O)c1c(NC(=O)/C(C#N)=C/c2ccccc2)sc2c1CCC2,inactive
10,Cc1cccc(NC(=O)N2CCC(CN3CCc4ccccc4C3)CC2)c1C,inactive
11,CC1CCCN(Cc2c(O)ccc3c(=O)c(Oc4ccc(C(C)(C)C)cc4)c(C(F)(F)F)oc23)C1 (stereo not drawn),inactive
12,COc1ccccc1-c1ccnc2[nH]n(-c3ccccc3)c(=O)c12,inactive
13,O=S(=O)(c1ccc(Br)cc1)N1CCC(c2nc3ccccc3[nH]2)CC1,inactive
14,COc1ccc(CN2CCCC(CNC(=O)c3ccc(F)cc3)C2)cc1OC (stereo not drawn),inactive
15,Cc1cc2nc(-c3ccc(NC(=O)c4cc5ccccc5o4)cc3)oc2cc1C,inactive
16,COc1ccc(C)cc1NC(=O)CCS(=O)(=O)c1cccc2nonc12,inactive
17,CCC(=O)N1CCc2cc(S(=O)(=O)NC(C(=O)Nc3ccc(C(C)=O)cc3)C(C)C)ccc21 (stereo not drawn),inactive
18,CCc1nc2ccc(C(=O)Nc3cccc(OC)c3)cn2c1N(CCC(C)C)CCN(C)C,11.2 µM (active)
19,COC(=O)c1ccc(NC(=O)c2cc(S(=O)(=O)N3CCC(C)CC3)cn2C)cc1,inactive
20,O=C(CSc1nnc(CN2CCCC2)n1-c1ccc(F)cc1)c1ccc2c(c1)OCO2,inactive
21,O=C(c1cccc(Br)c1)N1CCN(Cc2cc(=O)n3nc(-c4ccccc4)sc3n2)CC1,inactive
22,COc1ccc(Cc2nc3ccc(C(=O)NCc4ccc(OC)cc4OC)cc3o2)cc1,inactive
23,CC(=O)c1ccc(NC(=O)COc2ccccc2-c2nc(-c3ccccc3)no2)cc1,inactive
